Values joined by “and” are separate entries in the source; they are usually repeats but may differ in a detail not shown here. Equal entries are not always repeated. Unmarked numbers belong to inactive results. Active and inactive are the calls of the source. The rule behind the calls is not given here.
assay: assay artefact check, AlphaScreen readout interference – biochemical, artefact control for SUMOylation inhibitor project, SAR follow-up (AID 488777); details: purified counter-screen enzymes, TR-FRET, 60 min

| Compound | IC50 |
| --- | --- |
| COC(=O)[C@@H]1C2CCC([C@@H](Cc3ccccc3)Nc3ccccc3)(O2)[C@@H]1C(=O)OC (stereo partly specified) | > 100 µM |
| C=C[C@H](Nc1ccccc1)C12C=CC(O1)C(C(=O)OC)=C2C(=O)OC (stereo partly specified) | > 100 µM |
| CCCCn1c(NC(=O)c2ccccc2)c(C#N)c2nc3ccccc3nc21 | 65.2 µM (active) and 91.7 µM (active) |
| C=CCn1c(NC(=O)c2ccccc2Cl)c(C#N)c2nc3ccccc3nc21 | > 100 µM |
| CCCCn1c(NC(=O)c2ccccc2Cl)c(S(=O)(=O)c2ccccc2)c2nc3ccccc3nc21 | > 100 µM |
| COC(=O)C=C(NC(CO)(CO)CO)C(=O)OC | > 100 µM |

— PubChem BioAssay AID488777 (Sanford-Burnham Center for Chemical Genomics, 2010)
